Here are results for 7 sequences from article PMC4081100, “A DNA-binding-site landscape and regulatory network analysis for NAC transcription factors in Arabidopsis thaliana”.

Test in all cases: universal protein binding microarray (PBM); transcription factors of Arabidopsis thaliana; high values mean tight binding
One assay addresses T1, GST-ANAC092(1-176) (Arabidopsis thaliana, UniProt Q9FKA0 1-176).
T1 sequence: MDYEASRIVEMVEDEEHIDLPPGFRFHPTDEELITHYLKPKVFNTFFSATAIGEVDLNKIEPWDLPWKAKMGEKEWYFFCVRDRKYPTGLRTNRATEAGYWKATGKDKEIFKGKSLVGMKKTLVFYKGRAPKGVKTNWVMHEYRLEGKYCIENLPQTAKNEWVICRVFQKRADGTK
To be noted: protein: recombinant; tags: GST; chain copies: 2; dsDNA, one strand shown. A digest of the protocol: (§1)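 Binding is expressed as the normalised enrichment score (E-score). Proteins carrying a GST tag, whether NAC-domain, full-length or DNA-binding-domain forms, were induced in cells, and zinc acetate was added for zinc-finger proteins. After purification on glutathione–Sepharose 4B and quantification by A280 or anti-GST western blot, each was applied in duplicate at 200 to 500 nM final to custom all-10-mer Agilent 4 × 180K arrays made double-stranded by primer extension. Gapped and ungapped 8-mers were scored.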

A further assay concerns the target GST-NTL6(1-168) (Arabidopsis thaliana, UniProt Q9SCK6 1-168). To be noted: protein: recombinant; tags: GST; chain copies: 2; dsDNA, one strand shown. A digest of the protocol:
as §1

Assay [1] deals with T2, GST-ANAC092(1-285) full length (Arabidopsis thaliana, UniProt Q9FKA0 1-285).
T2 sequence: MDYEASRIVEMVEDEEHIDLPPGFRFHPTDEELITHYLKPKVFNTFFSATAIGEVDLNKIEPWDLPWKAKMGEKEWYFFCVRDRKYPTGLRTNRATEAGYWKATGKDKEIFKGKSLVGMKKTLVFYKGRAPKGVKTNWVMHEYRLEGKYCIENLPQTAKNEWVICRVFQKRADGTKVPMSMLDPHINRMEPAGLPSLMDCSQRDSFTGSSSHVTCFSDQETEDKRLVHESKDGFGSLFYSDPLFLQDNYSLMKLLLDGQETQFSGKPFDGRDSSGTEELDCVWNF
To be noted: protein: recombinant; tags: GST; chain copies: 2; dsDNA, one strand shown. Summed up:
as §1

The next assay has as its target T3, GST-NAP(1-166) (Arabidopsis thaliana, UniProt O49255 1-166).
T3 sequence: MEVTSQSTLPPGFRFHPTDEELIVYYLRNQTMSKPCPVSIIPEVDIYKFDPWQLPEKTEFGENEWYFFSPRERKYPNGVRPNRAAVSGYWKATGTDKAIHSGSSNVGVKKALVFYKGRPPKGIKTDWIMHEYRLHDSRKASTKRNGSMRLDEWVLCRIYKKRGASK
Particulars: protein: recombinant; tags: GST; chain copies: 2; dsDNA, one strand shown. Summed up:
as §1

A further assay concerns the target T4, GST-NST2(1-184) (Arabidopsis thaliana, UniProt Q9M274 1-184).
T4 sequence: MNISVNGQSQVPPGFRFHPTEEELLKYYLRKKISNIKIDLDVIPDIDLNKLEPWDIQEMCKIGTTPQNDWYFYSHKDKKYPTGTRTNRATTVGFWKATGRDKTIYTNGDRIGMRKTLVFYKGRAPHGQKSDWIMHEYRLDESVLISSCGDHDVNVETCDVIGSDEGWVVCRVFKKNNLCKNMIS
To be noted: protein: recombinant; tags: GST; chain copies: 2; dsDNA, one strand shown. Summed up: as §1

Another assay deals with T5, GST-NTL8 NAC domain (Arabidopsis thaliana, UniProt Q9XIN7 14-156).
T5 sequence: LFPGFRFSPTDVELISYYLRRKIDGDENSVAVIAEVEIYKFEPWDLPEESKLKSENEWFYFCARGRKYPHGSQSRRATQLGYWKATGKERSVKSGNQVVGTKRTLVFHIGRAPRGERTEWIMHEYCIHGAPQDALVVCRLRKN
Particulars: protein: recombinant; tags: GST; chain copies: 2; dsDNA, one strand shown. A digest of the protocol:
as §1

Another assay has as its target T6, GST-SND1(1-203) (Arabidopsis thaliana, UniProt Q9LPI7 1-203).
T6 sequence: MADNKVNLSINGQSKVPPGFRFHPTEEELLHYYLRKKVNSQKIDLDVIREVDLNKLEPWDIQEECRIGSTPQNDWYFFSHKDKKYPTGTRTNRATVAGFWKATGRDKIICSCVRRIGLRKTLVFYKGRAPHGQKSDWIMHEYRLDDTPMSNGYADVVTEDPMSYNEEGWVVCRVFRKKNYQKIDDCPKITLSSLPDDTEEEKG
Particulars: protein: recombinant; tags: GST; chain copies: 2; dsDNA, one strand shown. A digest of the protocol: as §1

Another assay deals with T7, GST-VND3 NAC domain (Arabidopsis thaliana, UniProt Q9FH59 12-162).
T7 sequence: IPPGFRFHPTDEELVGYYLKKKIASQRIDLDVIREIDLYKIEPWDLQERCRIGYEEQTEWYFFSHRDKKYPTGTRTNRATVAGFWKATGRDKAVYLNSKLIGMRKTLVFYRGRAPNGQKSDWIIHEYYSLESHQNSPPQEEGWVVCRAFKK
To be noted: protein: recombinant; tags: GST; chain copies: 2; dsDNA, one strand shown. Summed up: as §1

A further assay deals with T8, GST-VND7 NAC domain (Arabidopsis thaliana, UniProt Q9C8W9 9-158).
T8 sequence: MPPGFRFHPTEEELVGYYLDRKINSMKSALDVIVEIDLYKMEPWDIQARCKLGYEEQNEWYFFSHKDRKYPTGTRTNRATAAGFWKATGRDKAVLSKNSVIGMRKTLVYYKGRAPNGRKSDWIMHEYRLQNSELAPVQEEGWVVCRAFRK
To be noted: protein: recombinant; tags: GST; chain copies: 2; dsDNA, one strand shown. Summed up: as §1

The next assay deals with GST-WRKY1(266-371) (Arabidopsis thaliana, UniProt Q9SI37 266-371). To be noted: protein: recombinant; tags: GST; dsDNA, one strand shown. A digest of the protocol:
as §1

The next assay deals with T9, GST-ANAC019 NAC domain (Arabidopsis thaliana, UniProt Q9C932 14-162).
T9 sequence: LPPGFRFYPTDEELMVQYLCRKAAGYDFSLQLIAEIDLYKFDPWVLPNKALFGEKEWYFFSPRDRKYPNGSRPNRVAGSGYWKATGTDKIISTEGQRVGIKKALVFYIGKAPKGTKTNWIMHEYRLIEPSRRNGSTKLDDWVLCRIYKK
Particulars: protein: recombinant; tags: GST; chain copies: 2; dsDNA, one strand shown. A digest of the protocol: as §1

The target in a further assay is T10, GST-ANAC055(1-171) (Arabidopsis thaliana, UniProt Q9LDY8 1-171).
T10 sequence: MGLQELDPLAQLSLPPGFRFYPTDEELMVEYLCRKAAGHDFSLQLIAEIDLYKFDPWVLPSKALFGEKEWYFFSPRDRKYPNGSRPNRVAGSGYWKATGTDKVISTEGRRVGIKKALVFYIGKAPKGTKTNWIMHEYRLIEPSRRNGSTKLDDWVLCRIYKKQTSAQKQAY
To be noted: protein: recombinant; tags: GST; chain copies: 2; dsDNA, one strand shown. A digest of the protocol:
as §1

For a further assay, the target named is T11, GST-ATAF1 NAC domain (Arabidopsis thaliana, UniProt Q39013 7-158).
T11 sequence: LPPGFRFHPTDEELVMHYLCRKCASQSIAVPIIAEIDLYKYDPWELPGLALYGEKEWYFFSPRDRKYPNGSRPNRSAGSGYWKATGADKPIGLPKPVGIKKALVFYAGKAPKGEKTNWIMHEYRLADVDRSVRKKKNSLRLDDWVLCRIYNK
To be noted: protein: recombinant; tags: GST; chain copies: 2; dsDNA, one strand shown. A digest of the protocol: as §1

Sequence of GST-NTL6(1-168) (Q9SCK6 1-168): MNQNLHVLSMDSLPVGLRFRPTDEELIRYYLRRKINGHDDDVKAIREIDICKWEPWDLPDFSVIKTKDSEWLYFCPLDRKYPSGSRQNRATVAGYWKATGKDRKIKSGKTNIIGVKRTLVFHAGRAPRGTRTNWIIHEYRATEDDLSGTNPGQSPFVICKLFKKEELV
Sequence of GST-WRKY1(266-371) (Q9SI37 266-371): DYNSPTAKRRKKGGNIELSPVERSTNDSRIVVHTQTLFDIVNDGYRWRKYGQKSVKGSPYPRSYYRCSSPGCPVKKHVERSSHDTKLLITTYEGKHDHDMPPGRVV

Consider ACAAGTCA, for which the binding signal was 0.0976 E-score with GST-ANAC092(1-176); 0.0563 E-score in the assay with GST-NTL6(1-168); 0.276 E-score in [1]; 0.146 E-score with GST-NAP(1-166); 0.0664 E-score with GST-NST2(1-184); 0.0517 E-score with GST-NTL8 NAC domain. Further, the binding signal with GST-SND1(1-203) was 0.114 E-score; in the assay with GST-VND3 NAC domain, 0.0796 E-score; with GST-VND7 NAC domain, 0.0869 E-score; with GST-WRKY1(266-371) it was 0.43 E-score.
For the sequence GCGTGCAC, the binding signal with GST-ANAC092(1-176) was 0.372 E-score; with GST-ANAC019 NAC domain, 0.255 E-score; with GST-ANAC055(1-171), 0.158 E-score; with GST-ATAF1 NAC domain, 0.154 E-score; in assay [1] it was 0.415 E-score; in the assay with GST-NAP(1-166), 0.145 E-score. Further, the binding signal amounted to 0.169 E-score with GST-NST2(1-184); 0.198 E-score with GST-SND1(1-203); 0.16 E-score in the assay with GST-VND3 NAC domain; 0.216 E-score with GST-VND7 NAC domain; 0.0555 E-score with GST-WRKY1(266-371).
For the sequence ATACGTCA, the binding signal in the assay with GST-ANAC092(1-176) is 0.412 E-score; with GST-ANAC019 NAC domain it was 0.251 E-score; in the assay with GST-ANAC055(1-171), 0.267 E-score; with GST-ATAF1 NAC domain, 0.345 E-score; in [1], 0.435 E-score; in the assay with GST-NAP(1-166), 0.373 E-score. In addition, the binding signal was 0.183 E-score with GST-NST2(1-184); 0.298 E-score in the assay with GST-SND1(1-203); 0.337 E-score with GST-VND3 NAC domain; 0.322 E-score with GST-VND7 NAC domain; 0.196 E-score in the assay with GST-WRKY1(266-371).
As to CACGTCAG, the binding signal in the assay with GST-ANAC092(1-176) was 0.336 E-score; in the assay with GST-ANAC019 NAC domain, 0.261 E-score; with GST-ANAC055(1-171), 0.19 E-score; with GST-ATAF1 NAC domain it was 0.203 E-score; in assay [1], 0.407 E-score; with GST-NAP(1-166), 0.154 E-score. Further, the binding signal in the assay with GST-SND1(1-203) amounted to 0.0864 E-score; with GST-VND3 NAC domain it was 0.127 E-score; with GST-VND7 NAC domain, 0.214 E-score; with GST-WRKY1(266-371), 0.081 E-score.
Turning to GTCACGCA, the binding signal in the assay with GST-ANAC092(1-176) was found to be 0.319 E-score; with GST-ANAC019 NAC domain it was 0.307 E-score; in the assay with GST-ANAC055(1-171), 0.236 E-score; in the assay with GST-ATAF1 NAC domain it was 0.193 E-score; in assay [1], 0.4 E-score; in the assay with GST-NAP(1-166), 0.197 E-score. For the same sequence, the binding signal with GST-NST2(1-184) is 0.119 E-score; with GST-SND1(1-203), 0.257 E-score; with GST-VND3 NAC domain, 0.167 E-score; with GST-VND7 NAC domain it was 0.252 E-score; with GST-WRKY1(266-371), 0.228 E-score.
Take ATAACGTA: the binding signal with GST-ANAC092(1-176) stood at 0.418 E-score; with GST-NTL6(1-168) it was 0.119 E-score; in the assay with GST-ANAC055(1-171) it was 0.19 E-score; with GST-ATAF1 NAC domain, 0.289 E-score; in assay [1], 0.423 E-score; with GST-NAP(1-166), 0.187 E-score. Further, the binding signal in the assay with GST-NST2(1-184) was found to be 0.37 E-score; with GST-SND1(1-203), 0.465 E-score; with GST-VND3 NAC domain, 0.334 E-score; in the assay with GST-VND7 NAC domain, 0.156 E-score; with GST-WRKY1(266-371) it was 0.0761 E-score.
With CAAGGAAA, the binding signal in the assay with GST-ANAC092(1-176) was 0.231 E-score; with GST-NTL6(1-168), 0.31 E-score; with GST-ANAC019 NAC domain it was 0.165 E-score; in the assay with GST-ANAC055(1-171), 0.147 E-score; with GST-ATAF1 NAC domain, 0.167 E-score; in assay [1] it was 0.241 E-score. Moreover, the binding signal was determined as 0.0952 E-score with GST-NAP(1-166); 0.189 E-score in the assay with GST-NST2(1-184); 0.46 E-score with GST-NTL8 NAC domain; 0.242 E-score in the assay with GST-SND1(1-203); 0.202 E-score in the assay with GST-VND3 NAC domain; 0.181 E-score in the assay with GST-VND7 NAC domain. In addition, the binding signal in the assay with GST-WRKY1(266-371) was found to be 0.0889 E-score.
